From the supplement of paper PMC6288085
Structures can show the parent of a compound that is named as a salt. ± gives the uncertainty stated by the source.

What follows are compounds tested on Caenorhabditis elegans N2 (assay: food intake (mean delta OD600 / animal over 72 h) with 50 uM loxapine co-treatment (OD600 units per animal); higher = more food eaten (less suppression of loxapine-induced hyperphagia)). Conditions: first compound 33 µM, loxapine concentration 50 µM.
Protocol: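 C. elegans N2 adults (FUDR-sterilised, day 1) in 96-well plates fed gamma-irradiated bacteria. Each library drug (MedChemExpress FDA-approved library) at 33 uM was combined with loxapine at 50 uM. Food intake was measured as bacterial clearance: the change in OD600 from day 1 to 72 h, normalised per animal (mean over 14-21 wells of about 10-12 worms). Drugs flagged for bacterial lysis or sickness were excluded by the authors.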

| SMILES | food intake |
| --- | --- |
| CN1CCC[C@H]1c1cccnc1 [L-nicotine] + CN1CCN(C2=Nc3ccccc3Oc3ccc(Cl)cc32)CC1 [loxapine] | 0.0212 ± 0.0058 |
| C[C@]12CC[C@@H]3c4ccc(O)cc4CC[C@H]3[C@@H]1CC[C@@H]2OC(=O)CCC1CCCC1 [estradiol (cypionate)] + CN1CCN(C2=Nc3ccccc3Oc3ccc(Cl)cc32)CC1 [loxapine] | 0.0224 ± 0.0087 |
| CN(CCOc1ccc(CC2SC(=O)NC2=O)cc1)c1ccccn1 (centres undefined) [rosiglitazone] + CN1CCN(C2=Nc3ccccc3Oc3ccc(Cl)cc32)CC1 [loxapine] | 0.0226 ± 0.0041 |
| CCc1ccc(CCOc2ccc(CC3SC(=O)NC3=O)cc2)nc1 (centres undefined) [pioglitazone (hydrochloride)] + CN1CCN(C2=Nc3ccccc3Oc3ccc(Cl)cc32)CC1 [loxapine] | 0.0215 ± 0.0041 |
